From PubChem BioAssay (NCATS) come the findings set out here.

Inconclusive results are not listed. Active and inactive are the calls of the source. Calls come from the whole dose curve; as a rule, active = well fitted cell-killing curve with a large enough effect; inconclusive = small, poorly fitted or top-dose-only effect, or effect the other way; inactive = no such curve, though single readings can be large or run the other way.
Potency is the fitted concentration of half-maximal effect.

The nature of the assay: Quantitative High-Throughput drug screen in 47 multiple myeloma cell lines against the NCATS MIPE library collection: KMS34_JCRB cell viability assay (AID 1918985). Note: nearly all actives have a fitted effect of over 40% in size. The following applies: KMS34 myeloma viability, CellTiter-Glo ATP luminescence, 48 h; series mostly up to 45.8 µM. From the text:
PI: Beverly A. Mock Ph.D.
Laboratory of Cancer Biology and Genetics,
Center for Cancer Research, National Cancer Institute,
National Institute of Health, Bethesda, Maryland
Drug resistance and disease progression are common in multiple myeloma (MM) patients, underscoring the need for new therapeutic combinations. […] We hypothesized that effective combinations would reduce MYC expression and enhance p16 activity. […] These preclinical data identify potentially useful drug combinations for evaluation in drug-resistant MM and reveal potential mechanisms of combined drug sensitivity.
Described herein is the primary MIPE qHTS used to cherrypick compounds. Validated compounds were then further tested for potential synergistic activiy.
[1] Peat TJ, Gaikwad SM, Dubois W, Gyabaah-Kessie N, Zhang S, Gorjifard S, Phyo Z, Andres M, Hughitt VK, Simpson RM, Miller MA, Girvin AT, Taylor A, Williams D, D'Antonio N, Zhang Y, Rajagopalan A, Flietner E, Wilson K, Zhang X, Shinn P, Klumpp-Thomas C, McKnight C, Itkin Z, Chen L, Kazandijian D, Zhang J, Michalowski AM, Simmons JK, Keats J, Thomas CJ, Mock BA. Drug combinations identified by high-throughput screening promote cell cycle transition and upregulate Smad pathways in myeloma. Cancer Lett. 2023 Aug 1;568:216284. doi: 10.1016/j.canlet.2023.216284. Epub 2023 Jun 24. PMID: 37356470; PMCID: PMC10408729.
SEQUENCE No. (e.g., 1, 2, 3, etc.); […] (e.g., Cells, Incubation, Reagent, etc.); VALUE and DESCRIPTION.
1; Cells; 5 uL; white, solid bottom 1536-well Greiner assay plate.
2; Compounds; 23 nL; Kalypsis pin tool (Wako USA) equipped with a 1536-well pin head to transfer to the assay plates.
3; Incubation; 48 hours; 37C incubation.
4; Reagent;5uL; CellTiter Glo (Promega).
5; Detector; 425V; Luminescence; Viewlux PerkinElmer.
NOTES (numbers refer to Sequence numbers above)
1. The cell-based screening methods employed in this study were like those previously published. Briefly, the corresponding myeloma cell lines were screened in 1,536-well plates with 500 cells, 5-uL per well for inhibition of cell viability (assessed by measuring ATP levels with CellTiterGlo).
2. NCATS MIPE 4.0 library of approved and investigational drugs were added using the Kalypsis pin tool. Wells treated with DMSO only for 100% viability and media only for 0% viability were used as controls.
3. The assay plates were covered and incubated for 48 hours in a 37C, 5% CO2 incubator with controlled humidity.
4. After 48 hours, CellTilter-GloTM luminescent substrate mix (Promega) reagent was added to the assay plate and plates we incubated for 5 min at room temperature.
5. Signal was measured as median relative luminescence units on a ViewLux (PerkinElmer) multiplate reader.
[1] Heske CM, Davis MI, Baumgart JT, Wilson K, Gormally MV, Chen L, Zhang X, Ceribelli M, Duveau DY, Guha R, Ferrer M, Arnaldez FI, Ji J, Tran HL, Zhang Y, Mendoza A, Helman LJ, Thomas CJ. Matrix Screen Identifies Synergistic Combination of PARP Inhibitors and Nicotinamide Phosphoribosyltransferase (NAMPT) Inhibitors in Ewing Sarcoma. Clin Cancer Res. 2017 Dec 1;23(23):7301-7311. doi: 10.1158/1078-0432.CCR-17-1121. Epub 2017 Sep 12. PMID: 28899971; PMCID: PMC6636827.
For the molecule `Cc1ccccc1C(=O)Nc1ccc(C(=O)N2CCCC(O)c3cc(Cl)ccc32)c(C)c1` (stereo not given), the Potency result is “inactive”.
For the molecule `CN(C)CCN1C(=O)c2cccc3cc(N)cc(c23)C1=O`, the Potency is 23500 nM (active).
The result for `COc1cc([C@@H]2c3cc4c(cc3[C@@H](O[C@@H]3O[C@@H]5CO[C@@H](c6cccs6)O[C@@H]5[C@H](O)[C@@H]3O)[C@H]3COC(=O)[C@H]23)OCO4)cc(OC)c1O` reads 1870 nM (active); that for `CC(=O)[C@]1(O)Cc2c(O)c3c(c(O)c2[C@@H](O[C@H]2C[C@H](N)[C@@H](O)[C@H](C)O2)C1)C(=O)c1ccccc1C3=O`, 235 nM (active); that for `CN[C@H]1[C@@H](O)[C@@H]2O[C@@H]3O[C@H](C)CC(=O)[C@]3(O)O[C@@H]2[C@@H](NC)[C@H]1O`, 1180 nM (active).
The result for `C=C1C(=O)O[C@H]2[C@@H]1CCC(C)=CCC[C@@]1(C)O[C@@H]21` reads 2090 nM (active); that for `N#Cc1c(NC(=O)c2cccc3ccccc23)sc2c1CCCC2`, 296 nM (active).
To `CNC(=O)c1cccc(-c2ccc3c(N4CCOC[C@H]4C)nc(N4CCOC[C@H]4C)nc3n2)c1` belongs 59 nM (active); to `COc1cc(C=CC(=O)CC(=O)C=Cc2ccc(O)c(OC)c2)ccc1O`, 6790 nM (active); to `O=C1NC(=O)[C@@H](c2cn3c4c(cccc24)CCC3)[C@H]1c1c[nH]c2ccccc12`, 418 nM (active).
In the case of `COc1cccc2c1C(=O)c1c(O)c3c(c(O)c1C2=O)C[C@@](O)(C(=O)CO)C[C@@H]3O[C@H]1C[C@H](N)[C@H](OC2CCCCO2)[C@H](C)O1` (stereo not given in full), the Potency is 2640 nM (active).
For `CC(C)n1cnc2c(NCCc3ccc(O)cc3)nc(-c3csc4ccccc34)nc21`, the Potency is 20900 nM (active).
To `C[C@@H]1C(=O)O[C@H]2CC34[C@H]5C[C@@H](C(C)(C)C)C36[C@H](OC(=O)[C@@H]6O)O[C@@]4(C(=O)O5)[C@]21O` (stereo not given in full) belongs “inactive”.
On to `Oc1ccc([C@@H]2Oc3ccc(O)cc3[C@@H]3CCC[C@@H]32)cc1`, for which the Potency is 23500 nM (active).
`CCCCCCCCCCCCc1ccc(S(=O)(=O)Nc2nncs2)cc1`: the Potency entry was “inactive”.
`c1ccc(CNc2nc(NCc3ccccc3)c3ccccc3n2)cc1`: the Potency is 20900 nM (active).
Regarding `CC[C@H](CC[C@@H](C)[C@H]1CC[C@H]2[C@@H]3CC=C4C[C@@H](O)CC[C@]4(C)[C@@H]3CC[C@]12C)C(C)C`, the Potency result is “inactive”.
`COC(=O)[C@@H]1CC2=CC(=O)CC[C@]2(C)[C@@]23O[C@@H]2C[C@@]2(C)[C@H](CC[C@@]24CCC(=O)O4)[C@@H]13`: the Potency result is “inactive”.
To `CC(C=CC(=O)NO)=C[C@@H](C)C(=O)c1ccc(N(C)C)cc1` belongs 83.3 nM (active); to `O=C(C=CC=Cc1ccc2c(c1)OCO2)N1CCCCC1`, “inactive”.
As to `COc1cc(CCc2cc(NC(=O)c3ccc(N4C[C@@H](C)N[C@@H](C)C4)cc3)n[nH]2)cc(OC)c1`, the Potency was 16600 nM (active).
The result for `O=c1c(O)c(-c2ccc(O)c(O)c2)oc2cc(O)ccc12` reads 18700 nM (active); that for `COc1cc(O)c2c(c1)C1OC1C[C@H](O)[C@H](O)C(=O)C=CC[C@H](C)OC2=O` (stereo not given in full), 2350 nM (active).
To `COc1ccc(C[C@@H](C)[C@@H](C)Cc2ccc(OC)c(OC)c2)cc1OC` belongs 132 nM (active); to `COc1cc(OC)c(NC(=O)Nc2cc(C)on2)cc1Cl`, “inactive”; to `O=C(CCCCCCC(=O)Nc1cccnc1)NO`, 3720 nM (active).
The result for `COC1=C(OC)C(=O)C(CC=C(C)CCC=C(C)CCC=C(C)CCC=C(C)CCC=C(C)CCC=C(C)CCC=C(C)CCC=C(C)CCC=C(C)CCC=C(C)C)=C(C)C1=O` reads “inactive”.
Turning to `COc1ccc(Nc2cc(-c3cnc(N)nc3)nc(N3CCOCC3)n2)cn1`, the Potency is 2960 nM (active).
To `O=C(Nc1cccc(Nc2ncc(Br)c(NCCc3cnc[nH]3)n2)c1)N1CCCC1` belongs 2960 nM (active); to `COc1ccc2c(c1OC)C(=O)OC2[C@H]1c2c(cc3c(c2OC)OCO3)CCN1C` (stereo not given in full), 37.2 nM (active).
The result for `OC[C@H]1OC(O)C[C@@H](O)[C@H]1O` (stereo not given in full) reads “inactive”; that for `CC(=O)SCC(Cc1ccccc1)C(=O)NCC(=O)OCc1ccccc1` (stereo not given), 2350 nM (active).
Turning to `CC(=O)C1=C(O)C=C2Oc3c(C(C)=O)c(O)c(C)c(O)c3C2(C)C1=O` (stereo not given), the Potency entry is “inactive”.
To `CC(C)c1cnn2c(NCc3ccccc3)cc(NCCCCCCN)nc12` belongs 18700 nM (active); to `FC(F)c1nc2ccccc2n1-c1nc(N2CCOCC2)nc(N2CCOCC2)n1`, 1320 nM (active); to `Cn1cc(C=CC(=O)c2cccc(F)c2)cc1C=CC(=O)NO`, 16600 nM (active).
The result for `C=CC(=O)Nc1ccc2ncnc(Nc3ccc(OCc4cccc(F)c4)c(Cl)c3)c2c1` reads 332 nM (active).
Consider `CON=C(C(=O)N[C@@H]1C(=O)N2C(C(=O)O)=C(Cn3ccc(=N)n3CCO)CS[C@H]12)c1csc(N)n1`, for which the Potency entry was “inactive”.
The result for `CCCCCCCCCCCCCCCC(=O)OC[C@@H](NC(=O)C(Cl)Cl)[C@H](O)c1ccc([N+](=O)[O-])cc1` reads “inactive”; that for `CN1CCCN(C(=O)c2cccc(-c3ccc(C=C4C(=O)Nc5ccc(Cl)cc54)o3)c2)CC1`, 16600 nM (active).
